Rows were chosen to be rich in hits. Some 19% of all compounds tested hit in one or more screens of this group.
HT1080-NT tox = kills 2HG-producing HT-1080-NT fibrosarcoma cells. HT-1080-NT fibrosarcoma viability, CellTiter-Glo ATP luminescence, 48 h. Potency, µM (titrated, usually from 46.1 µM), inactives show top-dose activity, negative = less viability, most hits filed as cytotoxic. hit rate 1.6% among 360,000;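 further: NT is the 2HG producing partner of a matched IDH1 knockdown line; 0% = DMSO-treated cells and -100% = media-only wells without cells; nearly all actives have a fitted effect of over 55% in size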
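Viability of the 2HG-overproducing fibrosarcoma line after 48 hours of compound exposure at 37 degrees C was determined by luminescence with CellTiter-Glo, and concentration-effect curves were then fitted and categorized.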
DT40 TDP1 CPT = growth inhibition of DT40 Tdp1-/-;hTDP1 cells with camptothecin (screen for TDP1 inhibitors) | chicken DT40 Tdp1-/-;hTDP1 cells + 20 nM CPT, ATP luminescence, 48 h | Potency, µM (highest dose often 46.2 µM), inactives show at the highest dose activity change, negative = growth inhibition, usual class: inhibitors | hit rate 12% among 420,000 | AID 686979; further: nearly all actives have a fitted effect of over 55% in size
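Chicken DT40 Tdp1-/- cells complemented with human TDP1, 400 cells/well, exposed to compounds plus 20 nM camptothecin for at least 48 h at 37 C; viability read as ATP content by CellTiter-Glo luminescence.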
DT40 TDP1 no CPT = qHTS for Inhibitors of human tyrosyl-DNA phosphodiesterase 1 (TDP1): qHTS in cells in absence of CPT | DT40 Tdp1-/- hTDP1 cells, no CPT, ATP luminescence, 48 h | Potency, µM (doses to about 46.2 µM), for the others: at the highest dose activity change, negative = growth inhibition, most hits filed as inhibitors | hit rate 15% among 420,000; further: nearly all actives have a fitted effect of over 55% in size
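Luminescent ATP content (CellTiter-Glo) served as the growth readout. Knockout chicken DT40 cells expressing human TDP1 were exposed to compounds without camptothecin for a minimum 48 hr at 37 °C.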
HT1080 IDH1KD tx = toxicity to HT-1080 IDH1 knockdown cells (counter line) | hit rate 2% among 360,000 | HT-1080 IDH1 knockdown viability, ATP luminescence, 48 h | Potency, µM (series often up to 46.1 µM), for the others: at the top dose activity, negative = toxicity, actives largely listed as cytotoxic | AID 686971;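 further: 0% = DMSO wells and -100% = cell-free medium wells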
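HT-1080-IDH1KD cells (IDH1 knocked down), 750/well in RPMI with 5% FBS, treated with compound 48 h at 37 degrees C. Viability by CellTiter-Glo luminescence, normalised to DMSO and no-cell wells; concentration-response curves classed.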
KB-V1 MDR tox = KB-V1 MDR subline cytotoxicity; KB-V1 MDR cells viability, CellTiter-Glo, 72 h; Potency, µM (highest dose often 46.1 µM), most hits filed as cytotoxic; hit rate 3.4% among 400,000; further: nearly all actives have a fitted effect of over 60% in size
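Drug-selected KB-V1 cells, grown in DMEM lacking phenol red with 10% FBS, receive compound titrations; after three days at 37 degrees C, surviving cell ATP is quantified by CellTiter-Glo luminescence and responses normalized and curve-fitted.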
KB-3-1 tox = kills parental KB-3-1 adenocarcinoma cells; Potency, µM (doses to about 46.1 µM), most hits filed as cytotoxic; KB-3-1 viability, CellTiter-Glo ATP luminescence, 72 h; hit rate 1.4% among 400,000; AID 1347075; further: nearly all actives have a fitted effect of over 60% in size
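Using CellTiter-Glo luminescence, growth of non-resistant KB-3-1 adenocarcinoma cells is assessed 72 h after pin-tool compound addition at 37 °C. Normalized responses across the concentration series yield fitted curves.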
An asterisk follows results filed as active; i = inactive; ? = inconclusive; · = no result shown; [ ] = another dose, or the depositor's remark. The call rests on the fitted dose curve; in most records, active means well fitted curve in the direction sought with a large enough effect; inconclusive means small, poorly fitted or top-dose-only effect, or another doubt; inactive means no such curve, though single readings can be large; an effect the other way counts as inactive or inconclusive. Unless noted, on the % scale 0 is the no-effect control and ±100 the full control effect; potency means the concentration at half of the fitted maximal effect.

SMILES	HT1080-NT tox	DT40 TDP1 CPT	DT40 TDP1 no CPT	HT1080 IDH1KD tx	KB-V1 MDR tox	KB-3-1 tox
Cc1ccc(C(=O)N/N=C/C=C/c2ccccc2)cc1	-11%	-5%	-9%	-3%	i	i
Brc1ccc2nc(C3CCCCC3)c(Cc3ccsc3)n2c1	-26%	21µM*	16µM*	?	i	i
CCOc1ccc(S(=O)(=O)/N=C(/Nc2ccc(OC)cc2)c2ccccc2)cc1	5%	-1%	-29%	3%	?	i
Cc1ccc(-c2nnc(CSc3nnc(COc4cccc5ccccc45)n3-c3ccccc3)o2)cc1	-16%	?	?	?	2.1µM*	?
O=C(COc1ccccc1)Nc1ccc2nc(SCC(=O)N3CCc4ccccc43)sc2c1	·	?	?	·	i	i
O=[N+]([O-])c1ccc(Sc2cccc3cccnc23)c([N+](=O)[O-])c1	?	4.6µM*	4.6µM*	-27%	i	?
C[C@H](NC(=O)N1CCn2c1nc1ccccc12)C(=O)NCc1ccc(F)cc1	5%	-9%	-5%	3%	i	i
CCOc1ccc(N2CC(C)Cn3c2nc2c3c(=O)n(CC(=O)O)c(=O)n2C)cc1 (stereo not drawn)	·	-22%	1%	·	?	i
CCOC(=O)c1c(C)oc2nc(C)nc(NCc3ccc(C)cc3)c12	·	-99%	?	·	i	i
CC(C)(C)c1ccc(-n2ncc3c2CCCC3NC(=O)C2=NNC(=O)CC2)cc1 (stereo not drawn)	1%	?	?	-14%	i	?
CCOC(=O)c1cc2c(=O)n3cccc(C)c3nc2n(CCCOC)c1=NC(=O)c1cccnc1	9%	-28%	23µM*	12%	12µM*	i
COc1cc(/C=N/Nc2ccc([N+](=O)[O-])cn2)cc(OC)c1O	?	1%	?	?	i	i
CC1CCN(C(=O)Cn2c(SCC(=O)Nc3nccs3)nc3ccccc32)CC1	-4%	-29%	-11%	-3%	4.6µM*	i
CCOC(=O)c1ccc(-c2ccc(N3C(c4cccc(OC)c4)=Cc4ccc(F)cc4C3CC(C)=O)cc2)cc1F (stereo not drawn)	-4%	-23%	-17%	17%	i	i
COC1=CC(=O)C(C(=O)c2ccccc2)=CC1=O	·	?	5.8µM*	·	·	·
CCOC(=O)c1c(C)[nH]c(C)c1S(=O)(=O)NCC(=O)Nc1cccc(Cl)c1	·	?	-15%	·	?	i
CC(N)c1csc(NC(=O)c2cc(C(C)(C)C)nn2Cc2ccccc2)n1 (stereo not drawn)	18µM*	18µM*	21µM*	?	?	?
Cc1ccc2c(c1)NC(=O)C(CC(=O)NCCCN1CCN(c3cc(C)ccc3C)CC1)O2 (stereo not drawn)	-17%	8.2µM*	7.3µM*	-11%	?	?
Cc1nn(-c2ccccc2)c2c1C(=O)N(c1ccccc1)C(=O)C(C)(C)C2	-3%	-19%	-5%	-4%	i	i
COc1ccc(-c2cc(C)no2)cc1S(=O)(=O)Nc1c(C)cc(C)cc1C	·	?	21µM*	·	i	i
CC1(c2ccc3ccccc3c2)NC(=O)N(CC(=O)N2CCN(c3ccccc3O)CC2)C1=O (stereo not drawn)	-6%	?	13µM*	0%	?	i
Cc1cccc(-n2c(C)cc(C(=O)NC3CCCCC3)c2C)c1	-9%	?	13µM*	-22%	i	i
C#CCOCCOCCOCCNc1nc(N2CCN(C(=O)CCCCCCCCCCNC(=O)Cn3cc(C[C@@H](C)O)nn3)CC2)nc(N2CCN(C(=O)CCCCCCCCCCNC(=O)[C@@H]([C@H](C)O)n3cc(C)nn3)CC2)n1	18µM*	7.3µM*	7.3µM*	21µM*	i	?
O=C(c1ccc2c(=O)n3c(nc2c1)CCC3)N1CCN(S(=O)(=O)c2cccc(F)c2)CC1	4%	?	-21%	-7%	i	i
Cn1nc(-c2ccc(Cl)cc2)c2cc(C(=O)NCCN3CCOCC3)sc21	9%	-22%	?	-15%	?	i
SMILES	HT1080-NT tox	DT40 TDP1 CPT	DT40 TDP1 no CPT	HT1080 IDH1KD tx	KB-V1 MDR tox	KB-3-1 tox
Cc1ccc2c(c1)nnn2C1CCN(S(=O)(=O)c2cccc(S(=O)(=O)N(C)C)c2)CC1	-21%	18µM*	15µM*	-18%	i	i
CN(C)C(=O)c1cccc(-c2cnc3c(NC=O)cc(-c4ccc(N(C)C)cc4)cn23)c1	?	18µM*	?	-24%	i	i
O=C(CSc1ncc(-c2ccccc2)[nH]1)Nc1cccc(C(F)(F)F)c1	·	?	?	·	i	i
CCn1c(=O)c2cc(C(=O)N(C)c3ccccc3F)sc2c2ccccc21	17%	?	15µM*	15%	?	i
COc1cc(NC(=O)c2ccccc2)c(OC)cc1NC(=O)CN1CCOCC1	11%	-20%	?	25%	i	i
NC(N)=NCC1COc2ccccc2O1 (stereo not drawn)	·	-20%	?	·	·	·
CC(NC(=O)/C(C#N)=C/c1ccc(N2CCOCC2)cc1)c1ccccc1 (stereo not drawn)	3%	13µM*	9.2µM*	-17%	i	i
Cc1cc(F)ccc1Nc1nc2ccc(Cl)cc2n2cnnc12	·	10%	-26%	·	·	·
C#CCN(C[C@@H]1[C@@H](OC(=O)NCc2ccccc2F)[C@@H](OC(=O)NCc2ccccc2F)Cn2c(=O)ccc(=O)n21)S(=O)(=O)c1ccc(C)cc1	6.5µM*	4.1µM*	2.6µM*	6.5µM*	i	15µM*
CC(=O)CCc1ccc(OCCCCN2CCC(Cc3ccccc3)CC2)cc1	-4%	2%	-24%	-22%	?	i
